Most compounds without a hit are left out; they make up all but 21% or so of the library.
CHX counter: affects cycloheximide protein synthesis inhibition readout, counter-screen. AID 2314. max response, %. 12% of 300,000 active. cell reporter, cycloheximide protein synthesis inhibition counterscreen; in the data active = max response mostly above about 13%, no sharp cut-off; inactive = mostly below about 14%; note: read at 38.3 µM for the half of the compounds with a filed dose; 0% is about no effect
Pf growth 48h: P. falciparum growth inhibition at 48 hours (one generation); P. falciparum luciferase growth in erythrocytes, 48 h; Potency, µM (titrated, usually from 28.7 µM), inactives show at the top dose activity change, negative = inhibition, hits mostly inhibitors; 5.9% of 310,000 active; note: potency is the fitted concentration of half-maximal effect; % is set by controls: 0 for no effect and ±100 for the full control effect
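Parasite viability was followed by luminescence of a genomically integrated firefly luciferase. Cultures held 0.1% parasitemia at 2% hematocrit (final), incubated under 5% CO2 at 37 C.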
Pf growth 96h: P. falciparum growth inhibition at 96 hour, primary screen for plastid delayed-death inhibitors. Potency, µM (doses to about 28.7 µM), for the others: at the top dose activity change, negative = inhibition, hits mostly inhibitors. 6.9% of 320,000 active. P. falciparum luciferase reporter growth, 96 h; note: potency is the fitted concentration of half-maximal effect; % is set by controls: 0 for no effect and ±100 for the full control effect
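P. falciparum expressing integrated firefly luciferase grown in erythrocytes (2% hematocrit, 0.05% parasitemia final) with compounds for 96 hours at 37 C, 5% CO2. Growth inhibition read as loss of luminescence after adding luciferase detection reagent.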
HCV inh: inhibitors of hepatitis C virus infection | Huh7.5.1 HCVcc-Cre infection, luciferase reporter, 44 h | Potency, µM (doses to about 41.8 µM), without a hit: at the top dose activity change, negative = inhibition, hits mostly inhibitors | 3.4% of 340,000 active | AID 651820; note: potency is the fitted concentration of half-maximal effect; % is set by controls: 0 for no effect and ±100 for the full control effect
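Cells (1,000/well) were plated 4 h before compound, then infected with HCVcc-Cre virus (~0.5 moi). After 44 h further culture, infection was read as luciferase luminescence following a 15 min substrate incubation at room temperature.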
AMA1 RON2 block: AMA1-RON2 (P. falciparum) interaction inhibition; AlphaScreen AMA1-biotinylated RON2 peptide binding; Potency, µM (series often up to 58.2 µM), inactives show at the highest dose activity change, negative = inhibition, actives largely listed as inhibitors; AID 720542; 0.2% of 360,000 active;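 note: potency is the fitted concentration of half-maximal effect; 0% = vehicle wells and -100% = peptide control; nearly all actives have a fitted effect of over 45% in size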
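AMA1 (3D7) with his tag at 25 nM final met compounds first, then biotinylated RON2 peptide at 25 nM; detection used donor plus acceptor beads, 10 µg/mL apiece, read by AlphaScreen after 30 min at room temperature.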
Shiga toxin inh: Shiga toxin inhibition. Vero cells, Shiga toxin protein synthesis inhibition reporter. inhibition, % at 38.7 µM. 9.2% of 290,000 active. AID 2315; in the data active = inhibition mostly above about 28%, no sharp cut-off; inactive = mostly below about 43%; note: 0% is about no effect
An asterisk follows results filed as active; ? = inconclusive; / = no result shown; [ ] = another dose, or the depositor's remark. Unless noted, calls come from the whole dose curve; as a rule, active = well fitted curve in the direction sought with a large enough effect; inconclusive = small, poorly fitted or top-dose-only effect, or another doubt; inactive = no such curve, though single readings can be large; an effect the other way counts as inactive or inconclusive.

SMILES	CHX counter	Pf growth 48h	Pf growth 96h	HCV inh	AMA1 RON2 block	Shiga toxin inh
Cc1nc(-c2noc(-c3cccc(Cl)c3)n2)c(C(F)(F)F)o1	4.5	34.1%	54.2%	-4.9%	-27.0%	18.3
CCOC(=O)C1(C)CCCN1C(=O)c1csnn1 (configuration not stated)	/	/	/	/	13.8%	/
Cc1ccccc1OCCOC(=O)c1ccc(S(=O)(=O)N2CCCC2)cc1	/	?	?	-2.6%	49.5%	/
Nc1nonc1C(=O)N/N=C/c1ccc(Br)o1	38.9*	29.2%	14.0%	0.8%	1.4%	72.5*
CN(C)S(=O)(=O)c1ccc2c(c1)nc(CCC(=O)NCC(=O)Nc1ccc(F)c(F)c1F)n2C	/	/	/	/	17.2%	/
O=C(Nc1ccccc1N1CCCCC1)c1ncoc1-c1ccc(F)cc1	-0.6	3.29µM*	/	?	3.2%	1.9
CCCS(=O)(=O)NC(=O)C1(C)CCCN(C(=O)c2ccc(F)cc2Cl)C1 (configuration not stated)	/	/	/	/	0.2%	/
N/C(=N\OC(=O)c1cccc2ccccc12)c1cccc([N+](=O)[O-])c1	9.7	55.5%	77.8%	?	-5.6%	17.5
Cc1ccc(C(=O)N2c3ccccc3Sc3ccccc32)cc1	/	/	/	/	0.0%	/
CC(C)(C)SCCNC(=O)/C=C/c1ccccc1	46.4*	?	10.4µM*	-8.9%	-0.4%	104.1*
NC(=S)N/N=C/c1coc2cc(Br)ccc2c1=O	-3.8	55.2%	62.6%	8.8%	83.0%	1.5
COCCNC(=O)C(NC(=O)C1CCC(C)CC1)C(C)C (configuration not stated)	7.1	6.5%	37.0%	22.2%	-2.6%	18.9
CCOc1ccc2nc(SCc3ccc(OC)cc3)sc2c1	19.7*	54.4%	?	-3.5%	47.0%	35.3
Cc1cc(Nc2ccccc2Cl)nc(-c2ccccc2O)n1	1.0	?	?	?	-3.5%	-8.3
COc1cccc(C2=NOC(C(=O)Nc3ccc(C(C)=O)cc3)C2)c1 (configuration not stated)	47.8*	-20.5%	15.4%	1.0%	3.6%	53.5*
CC(=O)c1ccc(NC(=O)CCc2c(C)nc3ncnn3c2C)cc1	21.3*	19.1%	68.1%	3.7%	0.8%	61.3*
Cc1csc(SCc2nnc(-c3ccccc3Br)o2)n1	48.0*	95.5%	-12.5%	-8.8%	0.0%	77.6*
CC(C1CCN(Cc2cn(C)nc2-c2cccc(Cl)c2)CC1)N1CCOCC1 (configuration not stated)	4.5	?	-13.6%	-17.1%	9.0%	-3.4
CCN(CCNCC(O)COCc1ccc(Cl)cc1)c1cccc(C)c1 (configuration not stated)	-3.4	8.28µM*	?	15.8µM*	?	-6.6
S=C(Sc1ccc(Cl)cc1)Sc1ccc(Cl)cc1	20.9*	6.57µM*	?	/	/	20.9
CC(C)(C)c1ccccc1OCCCCCn1ccnc1	11.9	11.7µM*	5.86µM*	?	?	15.8
O=C(COc1ccc(S(=O)(=O)NCc2ccccc2)cc1Cl)NCc1ccncc1	-1.5	-8.4%	-8.1%	4.7%	-14.7%	-18.1
O=C(Cc1nnc(NC(=O)Nc2ccc(F)cc2)s1)Nc1ccccc1	-2.3	-1.6%	2.1%	6.1%	-1.0%	22.0
CC(=O)c1ccc(N(C)C)cc1	-0.5	/	-18.2%	-13.1%	-1.4%	-13.4
Cc1ccc2[nH]c(=O)c3cc(C(=O)N(C)c4ccc(C)c(C)c4)sc3c2c1	-1.9	?	8.28µM*	-26.1%	-0.6%	17.2
SMILES	CHX counter	Pf growth 48h	Pf growth 96h	HCV inh	AMA1 RON2 block	Shiga toxin inh
COc1cccc(NC(=O)c2ccc(CN3CCOCC3)cc2)c1	22.3*	101.6%	13.1%	?	-2.3%	32.7
COCCCNC(=S)N1CCN(C(c2ccccc2)c2ccccc2)CC1	-3.0	13.1µM*	-7.6%	/	-20.5%	-2.1
Cc1cccc(C)c1NC(=O)Cn1c(CN2CCCCC2)nc2ccccc2c1=O	-2.3	14.7µM*	131.0%	1.0%	11.0%	0.7
CC(C)C[C@H]1CN(CCCC[C@H]2CNC(=O)C(=O)N2Cc2ccccc2)C(=O)C(=O)N1CCc1ccc(O)cc1	/	/	/	/	46.7%	/
Cc1cc(C)nc(NN=C(c2ccccc2)c2ccccc2)n1	-4.3	?	13.1µM*	?	7.6%	-3.0
Cc1ccc(S(=O)(=O)c2nnn(-c3cccc(F)c3)c2N)cc1	-5.4	-11.5%	175.6%	2.3%	-5.7%	19.1
C[C@@H]1Cc2[nH][nH]c(=O)c2[C@H](c2ccc(Cl)cc2)O1	/	/	/	/	46.3%	/
COc1ccc(C(=O)c2ccc(-c3ccc(OC)cc3)nc2)cc1	-1.4	28.3%	30.8%	12.7%	15.0%	27.0
O=C(CSc1nnc(-c2ccccc2)n1Cc1ccco1)Nc1ccc(S(=O)(=O)N2CCCC2)cc1	-4.5	?	?	14.1µM*	-11.7%	31.7
Nc1nc(CSc2nc3ccccc3s2)nc(Nc2ccccc2)n1	20.7*	-14.4%	-16.5%	?	/	-13.6
COc1ccc(C2CCCCC2SCC(=O)O)cc1OC (configuration not stated)	/	/	/	/	-7.2%	/
N#Cc1cccnc1N1CCC(C(N)=O)CC1	-1.7	31.2%	47.2%	8.3%	1.8%	-5.2
CCOc1ccc(CNCCCSc2ncccn2)cc1	-1.0	-14.9%	10.4µM*	-1.7%	8.6%	-7.7
CCOC(=O)N1CCN(C(=O)Nc2cccc3ccccc23)CC1	-2.8	40.1%	?	-7.5%	0.1%	5.6
CCN(Cc1ccc(OC)c(F)c1)C(C)C(=O)Nc1ccc(S(=O)(=O)N2CCCC2)cc1 (configuration not stated)	/	10.4µM*	?	?	4.8%	/
COc1ccc(/C=C/C(=O)NC2CCCCCCC2)cc1S(=O)(=O)N1CCOCC1	37.2*	?	5.86µM*	-26.5%	7.0%	70.1*
COC(=O)CNC(=O)COC(=O)Cc1ccc(Cl)cc1	-2.4	?	35.4%	20.7%	-3.5%	-6.3
COc1ccc(S(=O)(=O)N2CCC3CC2c2cc(N4CCOCC4)ccc23)cc1 (configuration not stated)	/	/	/	5.2%[8.37 µM]	-21.0%	/
CCc1ccc(OCc2ccccc2C(=O)Nc2ccc3nc(C)cc(N)c3c2)cc1	26.7	/	/	/	/	34.9*
Cn1c(-c2ccccc2)c(C(=O)CCl)c2ccccc21	11.6	?	-26.6%	5.62µM*	17.3%	-10.0

Screening results as filed in PubChem.
